The subject of this test is Plasmodium falciparum NF54 stage V gametocytes. The test is described as follows: viability index relative to DMSO control (fraction); higher = less gametocyte killing. As to conditions: 2.5 µM, incubation time: 72 h. In short, it runs like this: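 P. falciparum NF54 stage V gametocytes (serum-free medium, 0.75% gametocytemia, 1.25% hematocrit) were exposed to compound at 2.5 µM for 72 hr at 37°C under low oxygen, then stained with MitoTracker Red CMXRos and saponin for one to two hours. Red particles of 20–70 µm2 in one field per well were counted, and the viability index is that count scaled to the plate mean of solvent-only wells.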

Where [1] appears, read: library set: Broad Institute DOS.

± gives the uncertainty stated by the source. The full ranking holds about 9,900 compounds; the median of “viability index relative to DMSO control” is about 1, and the lowest 2% start at about 0.85. This is one part of a sample in which the lowest values are shown more often than they occur.

The compound `C/C=C/c1ccc([C@H]2[C@@H](CO)N(CC3CCCC3)[C@H]2CNS(C)(=O)=O)cc1` displayed a viability index under setting [1] of 1.03 ± 0.099.
For the compound `CCC(=O)N1C[C@]2(CCN(CC2)C(=O)Nc2ccccc2F)c2c([nH]c3cc(OC)ccc23)[C@@H]1CO`, the viability index under setting [1] stood at 0.642 ± 0.081.
`Cc1noc(C)c1S(=O)(=O)Nc1ccc2c(c1)C(=O)N([C@@H](C)CO)C[C@@H](C)[C@@H](CN(C)C(=O)Nc1cccc3ccccc13)OCCCC[C@H](C)O2` had a viability index under setting [1] of 0.828 ± 0.11.
Under setting [1], `CCCC(=O)N1CC[C@@]2(CC1)CN(Cc1ccc(Cl)cc1)[C@H](CO)c1[nH]c3cc(OC)ccc3c21` came in with a viability index of 0.873 ± 0.16.
On to `Cc1noc(C)c1S(=O)(=O)N(C)C[C@H]1OCCCC[C@@H](C)Oc2ccc(N(C)C)cc2C(=O)N([C@H](C)CO)C[C@@H]1C`, for which the viability index under setting [1] came out at 1.02 ± 0.029.
On the same count and under the same terms, then `O=C(c1cnccn1)N1CC(=O)N2[C@@H](CO)[C@H](c3ccc(-c4cccc(F)c4)cc3)[C@@H]2C1`, with 1 ± 0.049; and `C[C@@H]1CN([C@@H](C)CO)C(=O)c2c(c3ccccc3n2C)-c2ccccc2CO[C@H]1CN(C)S(=O)(=O)c1ccc([N+](=O)[O-])cc1`, with 0.93 ± 0.086.
Under setting [1], `C[C@@H]1CN([C@@H](C)CO)S(=O)(=O)c2ccc(C#Cc3cccc(F)c3)cc2O[C@H]1CN(C)S(=O)(=O)c1cn(C)cn1` yielded a viability index of 0.9366 ± 0.0027.
On to `Cc1cccc(-c2ccc([C@@H]3[C@@H](CO)N4CCCCN(S(=O)(=O)c5ccccc5F)C[C@H]34)cc2)c1`, for which, under setting [1], the viability index was 0.537 ± 0.053.
Still for that read-out and setting: to `O=C(Nc1cc(F)ccc1F)N1CCCCN2[C@H](C1)[C@H](c1ccc(C3=CCCCC3)cc1)[C@@H]2CO` belongs 1.04 ± 0.075; to `Cc1cccc(S(=O)(=O)N2C[C@H]3[C@@H](c4ccccc42)[C@H](CO)N3Cc2ccc3c(c2)OCO3)c1`, 1.01 ± 0.012.
As for `COc1cccc(S(=O)(=O)N2CC[C@H]3[C@H](CO)Nc4ccc(C#Cc5cccnc5)cc4[C@H]32)c1`, under setting [1], the viability index was 1.11 ± 0.082.
For the compound `COc1ccc(NC(=O)N(C)C[C@H]2Oc3ccc(NC(=O)Nc4cccc5ccccc45)cc3CC(=O)N([C@H](C)CO)C[C@@H]2C)cc1`, the viability index under setting [1] came to 0.968 ± 0.027.
Under setting [1], `C[C@H]1CN([C@@H](C)CO)C(=O)c2cc(C#Cc3ccccc3)cnc2O[C@@H]1CN(C)C(=O)c1ccccc1` showed a viability index of 0.919 ± 0.071.
Under setting [1], `CO[C@@H]1CN(C)C(=O)c2cc(NC(=O)Nc3cccc(Cl)c3)ccc2OC[C@H](C)N(C(=O)Nc2c(C)noc2C)C[C@H]1C` yielded a viability index of 1.07 ± 0.019.
On the same count and under the same terms, to `CCC(=O)N1CC2(C1)[C@@H](c1ccc(-c3cccc(C)c3)cc1)[C@@H](CO)N2S(C)(=O)=O` belongs 1.057 ± 0.0069.
Turning to `C[C@H](CO)N1C[C@H](C)[C@@H](CN(C)Cc2ccc3cccnc3c2)OCc2cnnn2CCCC1=O`, the viability index under setting [1] was 1.07 ± 0.014.
The same measure, in the same setting: then `N#C[C@@H]1[C@@H](c2ccccc2C2=CCCCC2)[C@H](CO)N1S(=O)(=O)c1ccccc1`, with 1.05 ± 0.1; and `COc1ccc2c3c([nH]c2c1)[C@H](CO)N(Cc1ccc(Cl)cc1)C[C@]31CN(C1)S(C)(=O)=O`, with 0.931 ± 0.066.
As for `COC(=O)C[C@H]1CC[C@@H]2[C@@H](COc3ccc(NC(=O)Nc4c(C)noc4C)cc3C(=O)N2C)O1`, the viability index under setting [1] turned out to be 0.983 ± 0.14.
The same measure, in the same setting: to `O=C(C[C@H]1CC[C@H]2[C@@H](COC[C@@H](O)CN2S(=O)(=O)c2ccc(F)cc2)O1)NCCN1CCCCC1` belongs 1.01 ± 0.12.
Regarding `Cc1ccc(S(=O)(=O)N(C)C[C@@H]2OCc3ccccc3-c3c(n(C)c4ccccc34)C(=O)N([C@@H](C)CO)C[C@@H]2C)cc1`, under “library set: Broad Institute Blood Stage”, the viability index amounted to 0.728 ± 0.062.
Regarding `O=C(N[C@H]1C=C[C@@H](CC(=O)N2CCN(c3ccccc3)CC2)O[C@H]1CO)c1ccccc1`, the viability index under setting [1] was found to be 1.04 ± 0.087.
For the compound `NCC[C@@H]1CC[C@H](NS(=O)(=O)c2ccc(Cl)cc2)[C@H](CO)O1`, the viability index under setting [1] was determined as 1.08 ± 0.093.
The same measure, in the same setting: to `CC(C)C(=O)Nc1ccc2c(c1)C(=O)N(C)[C@H]1CC[C@@H](CC(=O)NCCc3ccccc3)O[C@@H]1CO2` belongs 1.03 ± 0.06; to `CN(C)C(=O)[C@@H]1[C@@H](CO)[C@@H]2Cn3c(ccc(C4=CCCC4)c3=O)[C@H]1N2S(=O)(=O)c1cn(C)cn1`, 0.984 ± 0.045; to `CCCC(=O)N1CC[C@@]2(CC1)CN(Cc1ccc(Cl)cc1)[C@@H](CO)c1[nH]c3cc(OC)ccc3c21`, 0.795 ± 0.039.
The compound `Cc1ccc(OC(=O)N(C)C[C@@H]2OCc3ccccc3-c3ccccc3C(=O)N([C@@H](C)CO)C[C@H]2C)cc1` yielded a viability index under setting [1] of 0.88 ± 0.0063.
`COc1cccc(S(=O)(=O)N2CCCCN3[C@H](CO)[C@H](c4ccc(C#CCC(C)C)cc4)[C@H]3C2)c1`: the viability index under setting [1] was 0.6428 ± 0.0032.
For the compound `CNC[C@H]1Oc2ccc(NS(=O)(=O)c3ccc(OC)cc3)cc2C(=O)N([C@H](C)CO)C[C@H]1C`, the viability index under setting [1] was determined as 1.01 ± 0.079.
As for `Cc1cccc(S(=O)(=O)N2CC[C@H]3[C@H](CO)Nc4ccc(-c5ccccc5F)cc4[C@H]32)c1`, under setting [1], the viability index amounted to 1.08 ± 0.023.
Regarding `C[C@H](CO)N1C[C@H](C)[C@H](CN(C)S(=O)(=O)c2ccc([N+](=O)[O-])cc2)OCc2ccccc2-c2c(n(C)c3ccccc23)C1=O`, under setting [1], the viability index amounted to 0.969 ± 0.015.
For the compound `CN1CCN(C(=O)c2cc3c(c(-c4cccc(C5=CCCC5)c4)n2)[C@@H](CCO)N([S@](=O)C(C)(C)C)C3)CC1`, the viability index under setting [1] is 0.991 ± 0.024.
On to `COc1ccc2c3c([C@H](CO)N(Cc4ccccc4Cl)C[C@]33CN(C3)C(=O)CN(C)C)n(C)c2c1`, for which the viability index under setting [1] amounted to 0.782 ± 0.042.
The same measure, in the same setting: then `CC(C)NC(=O)Nc1ccc2c(c1)C(=O)N(C)[C@H]1CC[C@H](CC(=O)NCc3ccc(F)cc3)O[C@H]1CO2`, with 0.919 ± 0.034; and `COc1ccc2c3c([nH]c2c1)[C@@H](CO)N(C[C@]31CCN(CC1)C(C)=O)C(C)=O`, with 0.9689 ± 0.0023; and `CC(C)(C)[S@](=O)N1Cc2cc(C(=O)N3CCOCC3)nc(-c3cccc(-c4ccccc4F)c3)c2[C@@H]1CCO`, with 1.07 ± 0.044.
Take `COc1ccc(CN(C)C[C@@H]2OCc3cnnn3CCCC(=O)N([C@H](C)CO)C[C@@H]2C)cc1`: the viability index under setting [1] stood at 0.963 ± 0.038.

The values above are taken from the supplement of paper PMC4723716.
